# Assay results from PubChem BioAssay (NCATS).
# “And” between values parts separate entries of the source, which are not always exact repeats. Identical values can stand only once. Inconclusive results are not listed. A call without a number means that no potency is given here. A number with no mark means an inactive call. The source made the active and inactive calls. The call rests on the fitted dose curve; in most records, active means well fitted inhibition curve with a large enough effect; inconclusive means small, poorly fitted or top-dose-only effect; inactive means flat fitted curve, though single readings scatter.
# What was measured:
# JCK = assay: qHTS profiling for inhibitors of Plasmodium falciparum proliferation (AID 504749); settings: P. falciparum in erythrocytes, SYBR Green DNA, 72 h; series mostly up to 28.7 µM
# In short: (§1)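 Fluorescence of SYBR Green-bound parasite DNA, read at 485/535 nm, served as the growth measure. Infected erythrocytes were cultured with compound 72 h; artemisinin (0.29 uM) and DMSO wells defined the normalization range.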
# N140 = assay: as above; settings: P. falciparum in erythrocytes, SYBR Green DNA, 72 h; series mostly up to 28.7 µM
# In short: as §1
# P93_24 = assay: as above; settings: P. falciparum in erythrocytes, SYBR Green DNA, 72 h; series mostly up to 28.7 µM
# In short: as §1
# P94_40 = assay: as above; settings: P. falciparum in erythrocytes, SYBR Green DNA, 72 h; series mostly up to 28.7 µM
# In short: as §1
# PAD = assay: as above; settings: P. falciparum in erythrocytes, SYBR Green DNA, 72 h; series mostly up to 28.7 µM
# In short: as §1
# PC15 = assay: as above; settings: P. falciparum in erythrocytes, SYBR Green DNA, 72 h; series mostly up to 28.7 µM
# In short: as §1
# PC26 = assay: as above; settings: P. falciparum in erythrocytes, SYBR Green DNA, 72 h; series mostly up to 28.7 µM
# In short: as §1
# PC49 = assay: as above; settings: P. falciparum in erythrocytes, SYBR Green DNA, 72 h; series mostly up to 28.7 µM
# In short: as §1
# SC27B = assay: as above; settings: P. falciparum in erythrocytes, SYBR Green DNA, 72 h; series mostly up to 28.7 µM
# In short: as §1
# TAB109 = assay: as above; settings: P. falciparum in erythrocytes, SYBR Green DNA, 72 h; series mostly up to 28.7 µM
# In short: as §1
# TAB113 = assay: as above; settings: P. falciparum in erythrocytes, SYBR Green DNA, 72 h; series mostly up to 28.7 µM
# In short: as §1
# TAB165 = assay: as above; settings: P. falciparum in erythrocytes, SYBR Green DNA, 72 h; series mostly up to 28.7 µM
# In short: as §1
# W2 = assay: as above; settings: P. falciparum in erythrocytes, SYBR Green DNA, 72 h; series mostly up to 28.7 µM
# In short: as §1
# CRL-7250 = normal cell line; assay: Cytotoxic Profiling of Annotated Libraries Using Quantitative High-Throughput Screening (AID 1296008); settings: Five cell lines viability, CellTiter-Glo ATP luminescence, 48-72 h; max response: stronger effect = lower value; further: potency means the concentration at half of the fitted maximal effect
# In short: (§2)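 Compounds were pin-transferred onto cells and incubated 48 or 72 hr at 37 degree Celsius, 95% humidity. CellTiter-Glo was added, plates sat 10 min at room temperature, then ATP-coupled luminescence was imaged as the viability read-out.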
# HEK293 = assay: as above; settings: Five cell lines viability, CellTiter-Glo ATP luminescence, 48-72 h; max response: stronger effect = lower value
# In short: as §2
# HaCat [1] = assay: as above; settings: Five cell lines viability, CellTiter-Glo ATP luminescence, 48-72 h; max response: stronger effect = lower value
# In short: as §2
# KB-3-1 = assay: as above; settings: Five cell lines viability, CellTiter-Glo ATP luminescence, 48-72 h; max response: stronger effect = lower value
# In short: as §2
# NIH3T3 = assay: as above; settings: Five cell lines viability, CellTiter-Glo ATP luminescence, 48-72 h; max response: stronger effect = lower value
# In short: as §2
# HACAT [2] = assay: qHTS assay to identify novel small-molecules to repurpose for Merkel cell carcinoma treatment (AID 1296009); settings: MCC and control cell lines, CellTiter-Glo viability, 72 h; at 44.8 µM (top of the series) unless noted
# In short: (§3)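 Luminescence from CellTiter-Glo, read 10 min after addition at room temperature, reported viability following a 72 hr, 37 degree celsius treatment with NPC or MIPE compounds in titration; values normalized to plate controls.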
# HEK293T = assay: as above; settings: MCC and control cell lines, CellTiter-Glo viability, 72 h; at 44.8 µM (top of the series) unless noted
# In short: as §3
# Further: nearly all actives have a fitted effect of over 60% in size.
compound,measurement,setting,value
N[C@@H](Cc1cc(I)c(Oc2cc(I)c(O)c(I)c2)c(I)c1)C(=O)O,Potency,JCK,inactive
same,Potency,N140,inactive
same,Potency,P93_24,inactive
same,Potency,P94_40,inactive
same,Potency,PAD,inactive
same,Potency,PC15,inactive
same,Potency,PC26,inactive
same,Potency,PC49,inactive
same,Potency,SC27B,inactive
same,Potency,TAB109,inactive
same,Potency,TAB113,inactive
same,Potency,TAB165,inactive
same,Potency,W2,inactive
same,max response,CRL-7250,0.853% and -3.78% and 2.29%
same,max response,HEK293,0.988% and -21.3% and 2.79%
same,max response,HaCat [1],-2.11%
same,outcome,HaCat [1],inactive
same,max response,KB-3-1,-0.982% and 2.52%
same,outcome,KB-3-1,inactive
same,max response,NIH3T3,-14.5%
same,outcome,NIH3T3,inactive
same,outcome,HACAT [2],inactive
CN(C)CCCC1(c2ccc(F)cc2)OCc2cc(C#N)ccc21 (stereo not given),max response,CRL-7250,-4.07%
same,max response,HEK293,-24.9%
same,max response,HaCat [1],-6.25% and -3.5%
same,max response,KB-3-1,-8.3% and 1.59%
same,max response,NIH3T3,-3.81% and 4.08%
CCN(CC)CCOc1ccc(Cc2ccccc2)cc1,Potency,JCK,inactive
same,Potency,N140,inactive
same,Potency,P93_24,inactive
same,Potency,P94_40,inactive
same,Potency,PAD,inactive
same,Potency,PC15,inactive
same,Potency,PC26,inactive
same,Potency,PC49,inactive
same,Potency,SC27B,inactive
same,Potency,TAB109,inactive
same,Potency,TAB113,inactive
same,Potency,TAB165,inactive
same,max response,CRL-7250,-29.7%
same,Potency,HEK293,8.33 µM (active)
same,max response,HaCat [1],-17.2%
same,outcome,HaCat [1],inactive
same,max response,KB-3-1,-7.39% and -3.92%
same,max response,NIH3T3,-6.6%
same,outcome,HACAT [2],inactive
C[C@@H](N)C1CCC(C(=O)Nc2ccncc2)CC1 (stereo not given in full),max response,CRL-7250,-11.2%
same,outcome,HEK293,inactive
same,outcome,HaCat [1],inactive
same,max response,KB-3-1,-5.62%
same,max response,NIH3T3,-5.63%
same,outcome,HACAT [2],inactive
same,outcome,HEK293T,inactive
Cc1nc2n(c(=O)c1CCN1CCC(c3noc4cc(F)ccc34)CC1)CCCC2,Potency,JCK,inactive
same,Potency,N140,inactive
same,Potency,P93_24,inactive
same,Potency,P94_40,inactive
same,Potency,PAD,inactive
same,Potency,PC15,inactive
same,Potency,PC26,inactive
same,Potency,PC49,inactive
same,Potency,SC27B,inactive
same,Potency,TAB109,inactive
same,Potency,TAB113,inactive
same,Potency,TAB165,inactive
same,max response,CRL-7250,0.174%
same,max response,HEK293,-10.6%
same,max response,HaCat [1],2.05% and 3.62%
same,max response,KB-3-1,0.624% and -4.98%
same,max response,NIH3T3,-4.59% and 2.76%
CCCCCCCCCCCCCCCCCCCCCCO,Potency,JCK,inactive
same,Potency,N140,inactive
same,Potency,P93_24,inactive
same,Potency,P94_40,inactive
same,Potency,PAD,inactive
same,Potency,PC15,inactive
same,Potency,PC26,inactive
same,Potency,PC49,inactive
same,Potency,SC27B,inactive
same,Potency,TAB109,inactive
same,Potency,TAB113,inactive
same,Potency,TAB165,inactive
same,Potency,W2,inactive
same,outcome,CRL-7250,inactive
same,max response,HEK293,1.6%
same,max response,HaCat [1],4.38%
same,max response,KB-3-1,-15.7% and 8.97%
same,outcome,NIH3T3,inactive
C[C@H](Cn1cnc2c(N)ncnc21)OCP(=O)(O)O,Potency,JCK,inactive
same,Potency,N140,inactive
same,Potency,P93_24,inactive
same,Potency,P94_40,inactive
same,Potency,PAD,inactive
same,Potency,PC15,inactive
same,Potency,PC26,inactive
same,Potency,PC49,inactive
same,Potency,SC27B,inactive
same,Potency,TAB109,inactive
same,Potency,TAB113,inactive
same,Potency,TAB165,inactive
same,Potency,W2,inactive
same,max response,CRL-7250,3.36%
same,outcome,HEK293,inactive
same,outcome,HaCat [1],inactive
same,outcome,KB-3-1,inactive
same,outcome,NIH3T3,inactive
same,outcome,HACAT [2],inactive
same,outcome,HEK293T,inactive
Nc1ccc(S(N)(=O)=O)cc1,Potency,JCK,inactive
same,Potency,N140,inactive
same,Potency,P93_24,inactive
same,Potency,P94_40,inactive
same,Potency,PAD,inactive
same,Potency,PC15,inactive
same,Potency,PC26,inactive
same,Potency,PC49,inactive
same,Potency,SC27B,inactive
same,Potency,TAB109,inactive
same,Potency,TAB113,inactive
same,Potency,TAB165,inactive
same,Potency,W2,inactive
same,max response,CRL-7250,-3.82% and 0.627%
same,max response,HEK293,0.928% and -22.2%
same,outcome,HaCat [1],inactive
same,max response,KB-3-1,4.1% and 2.9%
same,max response,NIH3T3,-7.64%
same,outcome,NIH3T3,inactive
same,outcome,HACAT [2],inactive
O=C(CCc1ccc(O)cc1)c1c(O)cc(O)cc1O,outcome,CRL-7250,inactive
same,max response,HEK293,0.264%
same,outcome,HaCat [1],inactive
same,outcome,KB-3-1,inactive
same,outcome,NIH3T3,inactive
same,outcome,HACAT [2],inactive
COc1cc2c(N3CCN(C(=O)Nc4ccc(OC(C)C)cc4)CC3)ncnc2cc1OCCCN1CCCCC1,max response,CRL-7250,-25.9% and -20.4%
same,Potency,HEK293,18.7 µM (active)
same,max response,HaCat [1],3.85% and 0.506%
same,max response,KB-3-1,-30.9% and -5.38%
same,max response,NIH3T3,-26.1%
COc1c(O)cc2c(c1O)[C@@H]1O[C@H](CO)[C@@H](O)[C@H](O)[C@H]1OC2=O,outcome,CRL-7250,inactive
same,outcome,HEK293,inactive
same,max response,HaCat [1],-11.1% and -23.6%
same,max response,KB-3-1,6.75% and -4.18% and 5.95%
same,max response,NIH3T3,-9.83% and 0.115%
same,outcome,HEK293T,inactive
